Laboratory results from PubChem BioAssay (Tox21).
Values joined by “and” are separate entries in the source; they are usually repeats but may differ in a detail not shown here. Equal values may be shown once. Inconclusive results are not listed. Some compounds were tested as several samples or in several runs, with calls that do not always agree. Active and inactive are the calls of the source. Unless noted, the call rests on the fitted dose curve; in most records, active means well fitted curve in the direction sought with a large enough effect in the repeat runs; inconclusive means weak or mixed curves; inactive means no such curve, though single readings can be large; an effect the other way counts as inactive or inconclusive.

Columns and labels:
[1] = qHTS assay to identify small molecule agonists of the hypoxia (HIF-1) signaling pathway - cell viability counter screen (AID 1224844; calls by dose curve; further: nearly all actives have a fitted effect of over 50% in size; further: potency means the concentration at half of the fitted maximal effect)
How it was run: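 Cytotoxicity measured by CellTiter-Glo ATP luminescence in the wells also read for beta-lactamase signal. Cells were HRE-bla ME-180 (2,000/well, 0.5% dialyzed FBS), exposed to compounds for 17 h at 37C.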

[2] = qHTS assay to identify small molecule agonists of the hypoxia (HIF-1) signaling pathway (AID 1224846; active means well fitted activation curve with a large enough effect in the signal ratio in the repeat runs, not every such curve was filed as active; the % refers to the signal ratio)
How it was run: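 Compounds added to ME-180 cells carrying hypoxia-response-element beta-lactamase reporter (0.5% dialyzed FBS, 5 h preplating), 17 h at 37C; agonist activity detected by CCF4-AM B/G FRET read-out.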

[3] = qHTS assay to identify small molecule agonists of H2AX - cell viability counter screen (AID 1224847; calls by dose curve; further: nearly all actives have a fitted effect of over 30% in size; further: potency means the concentration at half of the fitted maximal effect)
How it was run: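 Read-out: CellTiter-Glo luminescence, 30 min RT. Cells: wild-type CHO-K1, 1000/well, 10% FBS, plated overnight at 37C. Treatment: 15 concentrations, 3 hr, 37C, 0.76% DMSO.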

[4] = qHTS RealTime-Glo MT Cell Viability Assay in HepG2 cells - 24 hour (AID 1224867); further: nearly all actives have a fitted effect of over 50% in size; further: potency means the concentration at half of the fitted maximal effect
How it was run: (§1)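 Cells + NanoLuc/prosubstrate dispensed (600 cells/well) → 5 h at 37 C/5% CO2 → compounds in DMSO transferred → 40 h incubation at 37 C, luminescence read at 0, 8, 16, 24, 32, 40 h.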

[5] = qHTS RealTime-Glo MT Cell Viability Assay in HEK293 cells - 32 hour (AID 1224868); further: nearly all actives have a fitted effect of over 50% in size; further: potency means the concentration at half of the fitted maximal effect
How it was run: (§2)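 Tox21 10K qHTS, HEK293, 600 cells/well, RealTime-Glo reagent co-dispensed with cells; 5 h preincubation, compound by pintool, 37 C, luminescence at 0–40 h.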

[6] = A CellTox Green Cytotoxicity Assay to monitor cytotoxicity in HEK293 cells - 0 hour (AID 1224869); further: nearly all actives have a fitted effect of over 50% in size
How it was run: (§3)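 Fluorescence from a DNA-binding dye excluded by viable cells was measured repeatedly in the same HEK293 wells (600 cells/well) during continuous compound exposure at 37 C. Each assay gives one read point: 0, 8, 16, 24, 32 or 40 h.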

[7] = qHTS RealTime-Glo MT Cell Viability Assay in HepG2 cells - 40 hour (AID 1224870); further: nearly all actives have a fitted effect of over 50% in size; further: potency means the concentration at half of the fitted maximal effect
How it was run: (§4)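 Real-time viability: cells seeded at 600 per well together with NanoLuc and cell-permeant prosubstrate, compounds added after 5 h incubation. Luminescence tracked at 0, 8, 16, 24, 32 and 40 h of exposure.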

[8] = A CellTox Green Cytotoxicity Assay to monitor cytotoxicity in HEK293 cells - 40 hour (AID 1224871); further: nearly all actives have a fitted effect of over 45% in size; further: potency means the concentration at half of the fitted maximal effect
How it was run: as §3

[9] = qHTS RealTime-Glo MT Cell Viability Assay in HEK293 cells - 16 hour (AID 1224872); further: nearly all actives have a fitted effect of over 50% in size; further: potency means the concentration at half of the fitted maximal effect
How it was run: as §2

[10] = qHTS RealTime-Glo MT Cell Viability Assay in HepG2 cells - 8 hour (AID 1224873); further: nearly all actives have a fitted effect of over 55% in size
How it was run: as §4

[11] = qHTS RealTime-Glo MT Cell Viability Assay in HEK293 cells - 40 hour (AID 1224874); conditions: RealTime-Glo luminescence; max response: stronger effect = lower value; further: nearly all actives have a fitted effect of over 50% in size
How it was run: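 Luminescence, which tracks viable cell number through reduction of the prosubstrate to a NanoLuc substrate, was read over continuous 37 C culture. Cells (600/well) were premixed with reagent and rested 5 h before 23 nL of compound in DMSO was pinned.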

[12] = A CellTox Green Cytotoxicity Assay to monitor cytotoxicity in HEK293 cells - 24 hour (AID 1224875); further: nearly all actives have a fitted effect of over 45% in size
How it was run: as §3

[13] = A CellTox Green Cytotoxicity Assay to monitor cytotoxicity in HepG2 cells - 16 hour (AID 1224876); further: nearly all actives have a fitted effect of over 45% in size; further: potency means the concentration at half of the fitted maximal effect
How it was run: (§5)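 Real-time cytotoxicity: fluorescence of a cell-impermeant cyanine dye binding DNA of dead HepG2 cells, measured repeatedly (0–40 h) during compound exposure at 37 C. Cells seeded 600/well with reagent, dosed after 5 h.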

[14] = A CellTox Green Cytotoxicity Assay to monitor cytotoxicity in HepG2 cells - 24 hour (AID 1224878); further: nearly all actives have a fitted effect of over 45% in size; further: potency means the concentration at half of the fitted maximal effect
How it was run: as §5

[15] = A CellTox Green Cytotoxicity Assay to monitor cytotoxicity in HepG2 cells - 40 hour (AID 1224879); further: nearly all actives have a fitted effect of over 40% in size; further: potency means the concentration at half of the fitted maximal effect
How it was run: as §5

[16] = qHTS assay to identify small molecule agonists of H2AX (AID 1224845; active means well fitted activation curve with a large enough effect in the signal ratio in the repeat runs, not every such curve was filed as active; the % refers to the signal ratio)
How it was run: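 Phospho-H2AX Ser139 measured by HTRF (ex 320 nm; em 665 and 620 nm) after 24 hr antibody incubation. Compounds, 15 concentrations, 0.76% DMSO, were applied to CHO-K1 cells for 3hr at 37C before lysis.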

[17] = qHTS RealTime-Glo MT Cell Viability Assay in HepG2 cells - 32 hour (AID 1224877); further: nearly all actives have a fitted effect of over 55% in size; further: potency means the concentration at half of the fitted maximal effect
How it was run: as §1

[18] = qHTS assay to identify small molecule antagonists of the estrogen related receptor (ERR) signaling pathway from Tox21 library (AID 1224848); further: nearly all actives have a fitted effect of over 50% in size; further: potency means the concentration at half of the fitted maximal effect
How it was run: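 Luciferase luminescence (ONE-Glo, 30 min room temperature) was the read-out. Cells of the NTP-supplied ERR line, 2,000 per well, were given 6 h at 37 C before compound addition in DMSO and 18 h exposure at 37 C.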

[19] = qHTS assay to identify small molecule agonists of the estrogen related receptor (ERR) signaling pathway from Tox21 library (AID 1224849; calls by dose curve; further: nearly all actives have a fitted effect of over 15% in size); conditions: ERR reporter cell line, ONE-Glo luciferase, 18 h
How it was run: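 Luminescent agonist read-out (One-Glo, 30-minute room-temperature incubation) following 18-hour compound treatment at 37 C of the ERR cell line, which had been plated 6 hours before dosing.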
On the % scale 0 is the no-effect control and ±100 the full control effect.

C=C(C)C1CC=C(C)CC1 (centres undefined)
inactive: Potency [1] | Potency [2] | Potency [3] | Potency [4] | Potency [5] | Potency [6] | Potency [7] | Potency [8] | Potency [9] | Potency [10] | max response [11] 1.72% and 5.41% | Potency [12] | Potency [13] | Potency [14] | Potency [15]

CC(=O)Oc1ccccc1C(=O)Nc1ncc([N+](=O)[O-])s1
active: Potency [3] 9.16 µM and 24.7 µM | Potency [15] 11200 nM
inactive: Potency [1] | outcome [16] | Potency [4] | Potency [6] | Potency [7] | Potency [8] | Potency [10] | Potency [12] | Potency [13] | Potency [17] | Potency [14]

CC1=CCC(C(C)(C)O)CC1 (centres undefined)
inactive: Potency [1] | Potency [2] | Potency [3] | Potency [4] | Potency [5] | Potency [6] | Potency [7] | Potency [8] | Potency [10] | max response [11] 3.53% and 0% | Potency [12] | Potency [17]
inactive and 19.5 µM (active): Potency [13]
inactive and 21.9 µM (active): Potency [14] | Potency [15]

O=C(Nc1ccc(Cl)cc1)Nc1ccc(Cl)c(Cl)c1
active: Potency [3] 22.5 µM and 28.4 µM and 22 µM | Potency [18] 5.42 µM and 11.9 µM | Potency [5] 4.34 µM and 4.36 µM and 3.38 µM
inactive and 8.71 µM (active): Potency [8]
inactive: Potency [1] | Potency [2] | activity change, positive = activation ([19]; at 42.5 µM (top of the series)) -29.5% | activity change, positive = activation ([19]; at 92.4 µM (top of the series)) -26.7% and -3.58% | Potency [4] | Potency [6] | Potency [7] | Potency [10] | Potency [12] | Potency [13] | Potency [17] | Potency [14]

COc1cccc2c1C(=O)c1c(O)c3c(c(O)c1C2=O)C[C@@](O)(C(=O)CO)C[C@@H]3O[C@H]1C[C@H](N)[C@H](O)[C@H](C)O1
inactive and 21.3 µM (active): Potency [13] | Potency [14]
inactive and 1.69 µM (active): Potency [4]
active: Potency [1] 5.49 µM and 10.7 µM | Potency [5] 123 nM and 213 nM | Potency [7] 952 nM | Potency [9] 346 nM | Potency [17] 952 nM
inactive: Potency [3] | Potency [18] | activity change, positive = activation ([19]; at 42.5 µM (top of the series)) -2.08% and 0.0204% | Potency [6] | Potency [8] | Potency [10] | Potency [12] | Potency [15]

Cc1[nH]c(=O)c(C#N)cc1-c1ccncc1
inactive: Potency [1] | outcome [16] | Potency [3] | Potency [4] | Potency [5] | Potency [6] | Potency [7] | Potency [8] | Potency [9] | Potency [10] | max response [11] 0.254% and -5.73% | Potency [12] | Potency [13] | Potency [17] | Potency [14] | Potency [15]

O=C(c1ccccc1)c1ccccc1O
inactive: Potency [1] | Potency [2] | Potency [18] | activity change, positive = activation ([19]; at 92.4 µM (top of the series)) -0.602% and -1.04% | Potency [4] | Potency [5] | Potency [6] | Potency [7] | Potency [9] | Potency [10] | max response [11] -15.9% and -14.9% | Potency [12] | Potency [13] | Potency [17] | Potency [14] | Potency [15]

O=S(=O)(O)c1ccc(O)cc1
inactive: Potency [1] | outcome [16] | Potency [2] | Potency [3] | Potency [4] | Potency [5] | Potency [6] | Potency [7] | Potency [8] | Potency [10] | max response [11] 9.46% and 3.12% | Potency [12] | Potency [13] | Potency [14] | Potency [15]

COC(C)COC(C)COC(C)CO (centres undefined)
inactive: Potency [1] | Potency [2] | Potency [3] | Potency [18] | activity change, positive = activation ([19]; at 92.4 µM (top of the series)) -7.02% and 0.149% | Potency [4] | Potency [5] | Potency [6] | Potency [7] | Potency [8] | Potency [9] | Potency [10] | max response [11] 0.372% and 18.3% | Potency [12] | Potency [13] | Potency [17] | Potency [14] | Potency [15]

O=C(OCc1ccccc1)c1ccccc1O
inactive: Potency [1] | Potency [2] | Potency [3] | Potency [4] | Potency [5] | Potency [6] | Potency [7] | Potency [8] | Potency [10] | max response [11] -14.6% and -4.96% | Potency [12] | Potency [13] | Potency [14] | Potency [15]
